Results: PubChem BioAssay
Active and inactive are the calls of the source.

What was measured:
[1] = system: Plasmodium falciparum Sir2 (PF13_0152, Sir2A); assay: pfSir2 binders on small-molecule microarrays, primary screen, biochemical, small-molecule microarray, 635 nm fluorescence (AID 1098); details: small-molecule microarray binding, fluorescence 635 nm; higher = more signal;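 note: score merges spot fluorescence intensity with its signal-to-noise ratio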
[2] = small-molecule microarray binders of probe aDKK1, primary screen, biochemical, biotinylated probe, 635/667 nm fluorescence (AID 1099); details: higher = more signal;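 note: score merges 667nm spot fluorescence with signal to noise across triplicate slides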
[3] = small-molecule microarray binders of probe aCHRDL2, primary screen, biochemical, biotinylated probe, 635/667 nm fluorescence (AID 1100); details: higher = more signal
[4] = splicing luciferase reporter signal modulators, primary screen, spliceosome inhibition project, cell-based, HEK293, splice +/- reporter (AID 1101); details: luminescence, 24 h, higher = more signal, called active from +8 up or from −8 down;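 note: HEK293 cells carrying a splicing-competent luciferase reporter gene; test concentration not given here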
[5] = target: Fibroblast growth factor 10 (Homo sapiens) (UniProt O15520); assay: FGF10 binders on small-molecule microarrays, primary screen, biochemical, small-molecule microarray, 635 nm fluorescence (AID 1102); details: FGF10 binding, fluorescence 635 nm, higher = more signal
Chain of Fibroblast growth factor 10 (Homo sapiens) (O15520 whole entry, looked up): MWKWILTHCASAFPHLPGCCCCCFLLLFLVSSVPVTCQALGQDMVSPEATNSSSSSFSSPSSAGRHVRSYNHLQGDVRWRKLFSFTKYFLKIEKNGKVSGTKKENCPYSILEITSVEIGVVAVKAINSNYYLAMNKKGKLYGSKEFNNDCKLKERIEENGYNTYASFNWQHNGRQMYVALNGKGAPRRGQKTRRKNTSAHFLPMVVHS

[6] = system: glycogen synthase kinase-3 (GSK3A per assay name; protocol says GSK3B); assay: GSK3 binders on small-molecule microarrays, primary screen, biochemical, small-molecule microarray, 635 nm fluorescence, GSK3A (AID 1103); details: small-molecule microarray binding, fluorescence 635 nm; higher = more signal; note: the record names both GSK3A and GSK3B
[7] = target: Epidermal growth factor receptor (Homo sapiens) (UniProt P00533); assay: EGFR binders on small-molecule microarrays, primary screen, biochemical, small-molecule microarray, 635 nm fluorescence (AID 1104); details: EGFR binding, higher = more signal;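 note: score merges 667 nm emission intensity with spot signal to noise over triplicate slides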
Chain of Epidermal growth factor receptor (Homo sapiens) (P00533 whole entry, looked up): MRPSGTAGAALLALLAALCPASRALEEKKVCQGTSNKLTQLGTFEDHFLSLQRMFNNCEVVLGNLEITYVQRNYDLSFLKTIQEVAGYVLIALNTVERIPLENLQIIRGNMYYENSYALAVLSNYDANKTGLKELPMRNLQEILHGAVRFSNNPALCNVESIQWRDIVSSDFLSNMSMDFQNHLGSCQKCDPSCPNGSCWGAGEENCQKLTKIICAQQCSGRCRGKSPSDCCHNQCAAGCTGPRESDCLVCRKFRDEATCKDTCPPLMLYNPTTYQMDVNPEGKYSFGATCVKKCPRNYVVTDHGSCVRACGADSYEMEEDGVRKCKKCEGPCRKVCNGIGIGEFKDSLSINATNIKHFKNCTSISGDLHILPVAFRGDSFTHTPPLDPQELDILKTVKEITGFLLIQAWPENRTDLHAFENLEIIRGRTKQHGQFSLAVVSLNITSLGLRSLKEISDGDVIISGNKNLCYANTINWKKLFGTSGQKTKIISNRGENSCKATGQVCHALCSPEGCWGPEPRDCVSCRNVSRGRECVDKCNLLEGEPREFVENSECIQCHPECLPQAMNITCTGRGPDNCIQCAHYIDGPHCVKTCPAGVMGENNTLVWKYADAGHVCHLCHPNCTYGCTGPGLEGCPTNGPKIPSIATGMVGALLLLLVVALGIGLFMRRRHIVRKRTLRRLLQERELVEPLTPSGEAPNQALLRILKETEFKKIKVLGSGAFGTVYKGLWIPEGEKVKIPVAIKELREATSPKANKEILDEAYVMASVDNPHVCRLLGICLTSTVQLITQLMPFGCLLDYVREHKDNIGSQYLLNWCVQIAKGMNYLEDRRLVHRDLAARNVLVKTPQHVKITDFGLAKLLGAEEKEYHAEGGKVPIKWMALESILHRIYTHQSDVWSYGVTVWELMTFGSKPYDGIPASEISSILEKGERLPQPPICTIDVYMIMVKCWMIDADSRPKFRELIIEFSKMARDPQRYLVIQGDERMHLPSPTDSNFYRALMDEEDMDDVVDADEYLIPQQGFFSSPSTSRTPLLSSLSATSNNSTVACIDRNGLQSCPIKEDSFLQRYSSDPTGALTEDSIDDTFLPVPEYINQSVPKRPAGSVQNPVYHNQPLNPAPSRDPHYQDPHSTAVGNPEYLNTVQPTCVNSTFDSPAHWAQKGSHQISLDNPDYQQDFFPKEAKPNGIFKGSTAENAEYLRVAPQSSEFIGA

[8] = target: Follistatin-related protein 3 (Homo sapiens) (UniProt O95633); assay: FSTL3 binders on small-molecule microarrays, primary screen, biochemical, small-molecule microarray, 635 nm fluorescence (AID 1105); details: FSTL3 binding, higher = more signal;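 note: score merges emission near 667 nm and signal to noise per printed spot across three slides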
Chain of Follistatin-related protein 3 (Homo sapiens) (O95633 whole entry, looked up): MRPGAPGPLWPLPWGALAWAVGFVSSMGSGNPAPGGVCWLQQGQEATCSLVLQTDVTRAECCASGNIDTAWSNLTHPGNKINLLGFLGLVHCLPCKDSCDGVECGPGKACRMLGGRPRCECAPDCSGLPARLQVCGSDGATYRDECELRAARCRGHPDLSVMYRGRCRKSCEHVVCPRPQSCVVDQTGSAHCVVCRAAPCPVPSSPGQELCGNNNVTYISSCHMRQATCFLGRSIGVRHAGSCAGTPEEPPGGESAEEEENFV

[9] = target: Dickkopf-related protein 1 (Homo sapiens) (UniProt O94907); assay: DKK1 binders on small-molecule microarrays, primary screen, biochemical, small-molecule microarray, 635 nm fluorescence scan (AID 1106); details: DKK1 binding, higher = more signal;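 note: score merges emission near 667 nm with signal to noise over three replicate slides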
Chain of Dickkopf-related protein 1 (Homo sapiens) (O94907 whole entry, looked up): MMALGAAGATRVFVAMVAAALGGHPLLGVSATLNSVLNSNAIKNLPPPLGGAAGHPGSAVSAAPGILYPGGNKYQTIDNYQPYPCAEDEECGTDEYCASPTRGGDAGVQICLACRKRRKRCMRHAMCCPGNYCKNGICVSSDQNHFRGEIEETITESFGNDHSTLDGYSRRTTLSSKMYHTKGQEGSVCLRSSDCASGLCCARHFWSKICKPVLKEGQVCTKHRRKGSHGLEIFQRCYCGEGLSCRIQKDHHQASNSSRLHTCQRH

[10] = system: Inhibin beta A chain (activin A); assay: INHBA (activin A) binders on microarrays, primary screen, biochemical, small-molecule microarray, 635 nm fluorescence scan (AID 1107); details: small-molecule microarray binding, higher = more signal;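 note: mouse activin A protein probed at 4.33 µg/mL on printed slides; score merges bound-protein fluorescence near 667 nm with spot signal-to-noise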
[11] = system: Human papillomavirus type 1a protein E7 (residues 44-93); assay: HPV1a E7 fragment binders on microarrays, primary screen, biochemical, small-molecule microarray, residues 44-93, 635 nm fluorescence (AID 1108); details: small-molecule microarray binding, fluorescence 635 nm; higher = more signal;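 note: E7 fragment applied at 1 µg/mL in TBST for 1 h at 4 C; score combines spot fluorescence with its signal to noise ratio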
[12] = modulators of HCV replicon luciferase signal, primary screen, HCV replication inhibitor project, Huh7 cells, luciferase reporter (AID 1109); details: 48 h, higher = more signal;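 note: huh7 hepatoma cells harbouring a luciferase neomycin HCV replicon reporter; luciferase luminescence as measure of HCV replicon replication; test concentration not given here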
[13] = target: Left-right determination factor 2 (Homo sapiens) (UniProt O00292); assay: LEFTY2 binders on small-molecule microarrays, primary screen, biochemical, small-molecule microarray, 635 nm fluorescence scan (AID 1110); details: LEFTY2 binding, higher = more signal
Chain of Left-right determination factor 2 (Homo sapiens) (O00292 whole entry, looked up): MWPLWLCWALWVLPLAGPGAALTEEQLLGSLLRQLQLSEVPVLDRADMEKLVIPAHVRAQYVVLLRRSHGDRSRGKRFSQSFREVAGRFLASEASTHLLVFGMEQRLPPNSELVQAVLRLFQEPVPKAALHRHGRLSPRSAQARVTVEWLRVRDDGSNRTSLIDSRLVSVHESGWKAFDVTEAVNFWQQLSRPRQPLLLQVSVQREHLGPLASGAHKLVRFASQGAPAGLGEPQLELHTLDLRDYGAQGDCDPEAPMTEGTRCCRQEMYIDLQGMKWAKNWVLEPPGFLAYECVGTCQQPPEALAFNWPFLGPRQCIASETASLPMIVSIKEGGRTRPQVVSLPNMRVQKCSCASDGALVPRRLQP

[14] = target: Calmodulin-1 (Homo sapiens) (UniProt P0DP23); assay: CALM1 binders on microarrays, EGTA buffer, profiling panel, biochemical, small-molecule microarray, Cy5-labelled CALM1 (AID 1111); details: Cy5-CALM1 binding fluorescence, higher = more signal;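 note: labelled calmodulin applied in Tris saline Tween buffer holding calcium plus EGTA and DTT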
[15] = target: Calmodulin-1 (Homo sapiens) (UniProt P0DP23); assay: calcium-bound CALM1 binders on microarrays, profiling panel, artefact control for SMM control-protein annotation, biochemical, small-molecule microarray, Cy5-labelled CALM1, plus calcium (AID 1112); details: Cy5-CALM1 binding fluorescence, higher = more signal;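 note: score merges spot fluorescence with signal to noise from triplicate slides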
[16] = small-molecule microarray binders of probe aWnt5a, primary screen, biochemical, biotinylated probe, 635/667 nm fluorescence (AID 1113); details: higher = more signal;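 note: score merges 667 nm fluorescence intensity with signal-to-noise per printed feature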
[17] = small-molecule microarray binders of probe aShh, primary screen, biochemical, biotinylated probe, 635/667 nm fluorescence (AID 1114); details: higher = more signal;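 note: probe is biotin-labelled aShh protein from a stem cell growth factor screen; measures binding of labelled protein to compounds printed on the slide; score merges feature fluorescence at 667 nm with signal-to-noise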
[18] = small-molecule microarray binders of probe aNog, primary screen, biochemical, biotinylated probe, 635/667 nm fluorescence (AID 1115); details: higher = more signal;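 note: probe is biotinylated aNog protein used at 0.15 µg/mL for 1 h at 4 C; z-score combines 667 nm fluorescence of each spot with its signal to noise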
[19] = target: Torsin-1A-interacting protein 1 (Homo sapiens) (UniProt Q5JTV8); assay: LAP1 binders from COS7 cell lysate, primary screen, small-molecule microarray, 635/667 nm fluorescence (AID 1116); details: COS7-hLAP1 lysate binding, 635 nm fluorescence, higher = more signal
Chain of Torsin-1A-interacting protein 1 (Homo sapiens) (Q5JTV8 whole entry, looked up): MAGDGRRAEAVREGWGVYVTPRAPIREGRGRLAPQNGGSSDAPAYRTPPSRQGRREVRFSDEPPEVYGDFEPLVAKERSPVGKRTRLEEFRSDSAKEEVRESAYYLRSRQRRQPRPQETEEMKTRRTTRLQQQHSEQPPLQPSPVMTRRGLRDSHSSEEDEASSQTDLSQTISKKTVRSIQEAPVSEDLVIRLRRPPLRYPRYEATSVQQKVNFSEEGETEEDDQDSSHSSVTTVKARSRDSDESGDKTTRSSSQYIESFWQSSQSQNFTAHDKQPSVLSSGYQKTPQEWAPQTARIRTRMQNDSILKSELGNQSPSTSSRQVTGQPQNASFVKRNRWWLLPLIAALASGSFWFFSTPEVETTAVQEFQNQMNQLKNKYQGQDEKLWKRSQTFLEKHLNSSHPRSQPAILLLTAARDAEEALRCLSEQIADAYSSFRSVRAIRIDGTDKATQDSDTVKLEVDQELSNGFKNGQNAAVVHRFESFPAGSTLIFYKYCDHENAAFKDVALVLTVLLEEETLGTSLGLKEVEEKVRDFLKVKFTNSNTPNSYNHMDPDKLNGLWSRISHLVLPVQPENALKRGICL

[20] = target: Alpha-bungarotoxin (Bungarus multicinctus) (UniProt P60615); assay: alpha-bungarotoxin binders on microarray, profiling panel, artefact control for SMM control protein annotation, biochemical, small-molecule microarray, Alexa647 label, 635/667 nm fluorescence (AID 1117); details: alpha-BTX-A647 binding fluorescence, higher = more signal
Chain of Alpha-bungarotoxin (Bungarus multicinctus) (P60615 whole entry, looked up): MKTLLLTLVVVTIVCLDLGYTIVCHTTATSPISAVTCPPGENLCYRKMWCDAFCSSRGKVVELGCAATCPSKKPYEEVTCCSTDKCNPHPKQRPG

| SMILES | composite z-score [1] | composite z-score [2] | composite z-score [3] | z-score [4] | composite z-score [5] | composite z-score [6] | composite z-score [7] | composite z-score [8] | composite z-score [9] | composite z-score [10] | composite z-score [11] | z-score [12] | composite z-score [13] | composite z-score [14] | composite z-score [15] | composite z-score [16] | composite z-score [17] | composite z-score [18] | composite z-score [19] | composite z-score [20] |
| --- | --- | --- | --- | --- | --- | --- | --- | --- | --- | --- | --- | --- | --- | --- | --- | --- | --- | --- | --- | --- |
| CO[C@@H]1COC(=O)[C@@H]2CCCN2C(=O)[C@@H](C)COC(=O)CCC[C@H]1C | 0.877 | -0.331 | -0.624 | -1.27 (inactive) | 0.981 | 0.561 | 0.38 | 0.621 | 0.661 | -0.751 | 0.212 | -0.016 | 0.83 | -0.0691 | -0.911 | -0.175 | -0.0553 | -0.346 | 0.883 | 0.482 |
| CC1(C)O[C@H]2O[C@H]([C@H](O)CON=C3[C@H]4CCn5c(=O)n(-c6ccccc6)c(=O)n5[C@H]4[C@H](O)[C@@H]4O[C@H]34)[C@H](O)[C@H]2O1 | 0.378 | -0.179 | -0.181 | 0.407 (inactive) | 0.174 | 0.085 | 0.249 | 0.422 | 0.0043 | 0.695 | -1.32 | -0.0374 | 0.257 | 0.759 | 0.118 | -0.0748 | -0.501 | 0.222 | -0.144 | 0.168 |
| COC(=O)[C@@H]1CC[C@H](C)[C@@H](c2ccc(Br)cc2)N1C[C@H](O)CN=[N+]=[N-] | 0.0722 | -0.234 | 0.0248 | -0.812 (inactive) | 0.248 | -0.154 | 0.385 | -0.347 | -0.148 | 0.616 | 0.0343 | -0.0104 | 0.346 | 0.0364 | 0.123 | 0.14 | -0.0243 | -0.183 | -0.133 | 0.426 |
| CC(C)=NO[C@@H](C)c1cn([C@H](CO)Cc2ccccc2)nn1 | 0.8 | 0.0454 | -0.832 | -0.937 (inactive) | 0.393 | 0.523 | 0.303 | 0.345 | 0.27 | 0.111 | 0.833 | 1.13 | 0.802 | -0.03 | -0.408 | 0.0044 | -0.0794 | -0.35 | 0.541 | 0.392 |
| CCc1cc2c(nc1CC)CCN(CCC(C)=NOC(C)CN1CCCCc3nc(C)c(C)cc31)C2 (stereo not given) | 0.526 | -0.0521 | -0.215 | -0.242 (inactive) | 0.628 | 1.25 | 0.81 | 1.19 | 0.841 | 1.31 | 1.38 | -4.08 | 0.772 | 0.499 | 0.455 | -0.0735 | 0.0639 | -0.1 | 0.272 | 0.946 |
| CC(C)[C@@H](OCc1ccccc1)[C@H](C)C=NO[C@H](C)c1cn([C@@H]2COC[C@H]2O)nn1 | 0.385 | -0.492 | -0.511 | 0.0201 (inactive) | 0.457 | 1.08 | 0.556 | 0.448 | 0.0939 | -1.31 | 1.27 | -1.16 | 0.542 | -0.219 | -0.407 | -0.0832 | -0.206 | -0.198 | 0.296 | 0.586 |
| CCOC(=O)[C@H](CC(C)C)NC(=O)CCC1CC(OC(=O)NCCc2ccc(F)cc2)CC2(CCCC(COC(=O)NCCOC)O2)O1 (stereo not given in full) | 0.745 | 0.0045 | -0.411 | -0.0891 (inactive) | 1.15 | 0.953 | 0.633 | 1.36 | 0.96 | -0.0586 | 1.34 | -0.694 | 1.12 | 0.217 | -0.119 | -0.176 | -0.0769 | -0.438 | 0.461 | 0.411 |
| CC(CCN1CCCc2nc(C)c(C)cc21)=NO[C@H](C)c1cn([C@@H]2COC[C@H]2O)nn1 | 0.389 | -0.156 | -0.519 | 0.169 (inactive) | 0.667 | 1.11 | 1.06 | 0.884 | 0.902 | 1.26 | 0.839 | 0.0504 | 0.831 | -0.253 | -0.718 | -0.0478 | 0.0611 | -0.158 | 0.695 | 0.102 |
| CCOC(=O)[C@H](Cc1ccccc1)NC(=O)CCC1CC(OC(=O)NCc2ccc3c(c2)OCO3)CC2(CCCC(COC(=O)NCCOC)O2)O1 (stereo not given in full) | 0.857 | -0.219 | -0.49 | -0.991 (inactive) | 1.28 | 1.2 | 0.584 | 1.01 | 0.437 | -0.169 | 1.36 | -1.08 | 0.545 | 0.353 | -0.194 | -0.124 | -0.153 | -0.0524 | 0.609 | 0.591 |
| CCOC(=O)CCN1C(=O)[C@H]2[C@H]3[C@H](O)[C@H](O)CC(=NOCC=C(C)CCC=C(C)C)[C@H]3CC[C@H]2C1=O | -0.319 | 0.28 | -0.154 | 0.0511 (inactive) | 0.245 | -0.709 | 0.52 | -0.789 | -0.185 | -1.82 | -0.11 | -0.409 | 0.199 | -0.38 | -0.488 | -0.103 | -0.221 | -0.1 | -0.393 | 0.271 |
| CC(C)=CCCC(C)=CCON=C1C[C@@H](O)[C@@H](O)[C@@H]2[C@@H]3C(=O)N(Cc4ccc5c(c4)OCO5)C(=O)[C@@H]3CC[C@@H]12 | 0.769 | -0.268 | -0.451 | 0.0709 (inactive) | 1.01 | 0.579 | 0.696 | 1.03 | 0.915 | 1.3 | 0.909 | 0.298 | 0.368 | 0.359 | -0.0661 | 0.0388 | -0.0396 | 0.824 | 0.999 | 0.59 |
| CCOC(=O)[C@H](Cc1ccccc1)NC(=O)CCC1CC(OC(=O)NCc2cccc3ccccc23)CC2(CCCC(COC(=O)NCC3CCCCC3)O2)O1 (stereo not given in full) | 0.889 | -0.21 | -0.53 | -0.815 (inactive) | 0.781 | 0.805 | 0.604 | 0.872 | 0.795 | 0.381 | 1.33 | -1.48 | 0.643 | 0.297 | -0.525 | -0.0445 | 0.0596 | -0.142 | 0.128 | 0.746 |
| CO[C@H]1COC(=O)[C@H](C)COC(=O)[C@@H](OCc2ccccc2)C=C[C@@H]1C | -0.0072 | -0.386 | -0.743 | 0.0228 (inactive) | 0.083 | -0.357 | 0.274 | -0.266 | 0.32 | 0.251 | -0.0848 | -0.0886 | 0.328 | -0.46 | -0.726 | -0.123 | -0.0769 | -0.379 | -0.149 | -0.281 |
| CC(CCN1CCCc2nc(C)c(C)cc21)=NOC[C@@H](O)COCc1ccco1 | 1.22 | 1.57 | -0.216 | 0.58 (inactive) | 1.56 | 1.22 | 1.76 | 1.6 | 2.25 | 1.96 | -2.03 | -0.62 | 1.73 | 0.264 | -2.31 | 0.937 | 2.26 | 1.75 | 2.57 | 1.94 |
| C#CCCCON=C1C[C@@H](O)[C@@H](O)[C@@H]2[C@@H]3C(=O)N(C[C@@H]4CCCO4)C(=O)[C@@H]3CC[C@H]12 | 0.407 | -0.201 | -0.346 | 0.44 (inactive) | 0.331 | 0.444 | 0.451 | 0.457 | 0.481 | -0.0374 | 0.592 | 0.403 | 0.397 | 0.256 | -0.0973 | -0.096 | -0.2 | -0.462 | 0.742 | 0.355 |
